Assay [1] has as its target Cell division control protein 42 homolog (Homo sapiens) (UniProt P60953). In words: inhibition of fluorescent GTP binding to constitutively active Cdc42 – biochemical, multiplex bead flow cytometry, Bodipy-FL-GTP, dose response (AID 1333;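 active = fitted half-maximal concentration within the tested dose range, moderate curve steepness, a statistically real signal drop, and little compound fluorescence or tag-binding interference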). In general terms: A flow cytometer gives signals particle by particle.
The target is the same in assay [2]. In words: inhibition of fluorescent GTP binding to wildtype Cdc42 – biochemical, multiplex bead flow cytometry, Bodipy-FL-GTP, dose response (AID 1334;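 active = fitted half-maximal concentration within the tested range, moderate curve steepness, significant signal drop, and little compound fluorescence or bead-linkage interference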). The settings on record: bead-based flow cytometry, Bodipy-FL-GTP binding to GST-Cdc42; at 100 µM (top of the series) unless noted.
For assay [3], the target named is GTPase HRas (Homo sapiens) (UniProt P01112). In words: Ras wt fluorescent GTP loading blockade – biochemical, wildtype, multiplex bead flow cytometry, dose response (AID 1335;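 active = fitted half-maximal concentration within 10 nM to 100 µM, steepness 0.5 to 2, significant signal drop, low assay interference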). The settings on record: bead-based flow cytometry, Bodipy-GTP binding to GST-Ras; at 100 µM (top of the series) unless noted.
Chain of GTPase HRas (Homo sapiens) (P01112 whole entry, looked up): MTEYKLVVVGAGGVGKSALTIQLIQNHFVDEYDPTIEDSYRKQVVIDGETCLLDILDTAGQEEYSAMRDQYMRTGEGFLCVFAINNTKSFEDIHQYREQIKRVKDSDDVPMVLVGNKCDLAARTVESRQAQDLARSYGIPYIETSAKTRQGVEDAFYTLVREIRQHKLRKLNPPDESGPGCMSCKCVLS
In assay [4] the test system is Ras-related protein Rab-7a (dog), GTP binding. In words: blockers of fluorescent GTP binding to Rab7 – biochemical, wildtype, multiplex bead flow cytometry, dose response (AID 1336).
The target in assay [5] is Ras-related C3 botulinum toxin substrate 1 (Homo sapiens) (UniProt P63000). Briefly: inhibition of wildtype Rac1 nucleotide loading – biochemical, multiplex bead flow cytometry, dose response (AID 1340;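 active = dose curve with midpoint inside tested range, moderate steepness, plateau gap beyond fit error, low compound glow and bead-link interference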). To be noted: GST-Rac1 beads, Bodipy-FL-GTP binding; at 100 µM (top of the series) unless noted.
Assay [6] has as its target GTPase HRas (Homo sapiens) (UniProt P01112). In words: blockade of GTP loading onto mutant Ras – biochemical, activated mutant, multiplex bead flow cytometry, dose response (AID 1341;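 active = dose-response curve with midpoint inside the tested range, moderate steepness, significant amplitude and little compound fluorescence or bead-attachment interference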;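 also: GST-tagged constitutively activated Ras mutant immobilized on beads and multiplexed with other GTPases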).
A short description of assay [7]: hit retest on RPL19A-GFP reporter strain – cell-based, S. cerevisiae, flow cytometry, cherry picks, mother/daughter gates, confirmation (AID 2270;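 active = GFP response below 50% of the DMSO control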). The settings on record: 3 h, at 10 µM, stronger effect = lower value, 100 = same GFP as DMSO wells.
Assay [8] is described as follows: yeast TOR pathway reporter LAP4-GFP change – cell-based, cherry picks, flow cytometry, mother/daughter gates, confirmation (AID 2271;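 active = GFP response above 150% of the DMSO control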;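 also: ratio of sample to DMSO plate mean so 100% equals DMSO level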). To be noted: S. cerevisiae LAP4-GFP strain, 3 h, at 10 µM, stronger effect = higher value, 100 means same as DMSO control.
Assay [9] in a line: TOR pathway reporter MEP2-GFP, retest of hits – S. cerevisiae, flow cytometry GFP, cherry picks, confirmation (AID 2272;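 active = GFP response above 150% of the DMSO control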;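 also: ratio of well signal to plate DMSO mean so 100% equals DMSO level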). To be noted: S. cerevisiae MEP2-GFP strain, 3 h, at 10 µM, stronger effect = higher value.
Assay [10] can be described thus: yeast AGP1-GFP fluorescence change, single-dose – cell-based, flow cytometry, S. cerevisiae, cherry picks, confirmation (AID 2273;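 active = GFP response above 150% of the DMSO level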;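 also: median GFP channel fluorescence over the whole cell population gate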). The settings on record: S. cerevisiae AGP1-GFP strain, 3 h, at 10 µM.
A short description of assay [11]: TOR pathway CIT2 reporter hit retest – S. cerevisiae, GFP fusion, cherry picks, mother/daughter gates, confirmation (AID 2274;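 active = GFP response above 150% of the DMSO level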). To be noted: S. cerevisiae CIT2-GFP strain, flow cytometry, 3 h, at 10 µM, stronger effect = higher value.
Assay [12] in a line: rapamycin-like changes in RPL19A-GFP expression – cell-based, S. cerevisiae, multiplex flow cytometry, primary screen (AID 1862; in the data active = percent of DMSO control GFP below about 86%;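 also: lower values mimic rapamycin by blocking the RPL19A rise seen in DMSO cells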). The settings on record: S. cerevisiae RPL19A-GFP strain, flow cytometry fluorescence, 3 h; at 10 µM; stronger effect = lower value.
A short description of assay [13]: TOR pathway GLN3 branch reporter MEP2-GFP changes – S. cerevisiae, multiplex flow cytometry, primary screen (AID 1867;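 active = GFP response, as percent of the DMSO control, above the screen-wide mean plus 3 SD, about 139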;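 also: median GFP channel fluorescence of barcode-gated MEP2-GFP cells measured by flow cytometry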). To be noted: S. cerevisiae MEP2-GFP strain, 3 h, at 10 µM, stronger effect = higher value, 100% means same as DMSO wells.
Assay [14] is described as follows: TOR pathway RTG branch CIT2 reporter changes – S. cerevisiae, GFP fusion, multiplex flow cytometry, primary screen (AID 1870;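 active = percent response above a set limit, the screen-wide mean plus 3 SD, cut at about 130% in these data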;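 also: barcoded CIT2-GFP strain pooled with four other GFP strains with rapamycin as positive control; median GFP fluorescence per well over plate mean of DMSO wells so 100% = DMSO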). The settings on record: S. cerevisiae CIT2-GFP expression, 3 h, at 10 µM, stronger effect = higher value.
Assay [15] is described as follows: TOR pathway LAP4-GFP level changes – S. cerevisiae, multiplex flow cytometry, primary screen (AID 1873;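 active = GFP signal, as percent of the solvent control, above the screen mean plus 3 SD, about 149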). The settings on record: S. cerevisiae LAP4-GFP expression, 3 h, at 10 µM, stronger effect = higher value.
The nature of assay [16]: yeast AGP1-GFP level changes, GLN3 branch – cell-based, multiplex flow cytometry, S. cerevisiae, primary screen (AID 1887;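 active = GFP signal above the screen-wide mean plus 3 SD, that is over about 124.5% of the solvent control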;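 also: AGP1-GFP fusion strain of S. cerevisiae within a five-strain barcoded multiplex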). The settings on record: 3 h, at 10 µM, stronger effect = higher value.
Assay [17] is described as follows: reduced mouse 2C T cell binding to pMHC/ICAM-1 vesicles – MLPCN validation set, flow cytometry, LFA-1/ICAM-1 modulator project, pilot screen (AID 2523;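 active = response below a set limit, under 55% cells CD8-positive and vesicle-bound, and CD8 cells' 90th-percentile brightness under 279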;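 as to vesicle binding response: mean PE anti-B7-1 fluorescence of CD8+ cells relative to row control; 100% = QL9-loaded vesicles with DMSO vehicle in the same plate row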). The settings on record: 2C mouse CD8+ T cells, at 7 µM, stronger effect = lower value; double positive events: measured here: CD8+/vesicle+ event percentage.
Assay [18] deals with Integrin beta-1 (Homo sapiens) + Integrin alpha-4 (Homo sapiens) (UniProt P13612+P05556). In words: alpha4beta1 integrin LIBS antibody binding reduction – U937 cells, HUTS-21 mAb, flow cytometry, validation set, VLA-4 allosteric modulator project, pilot screen (AID 2674;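 active = inhibition above 50%, about 3 SD of the validation set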;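 also: antibody binding induced by the VLA-4 ligand LDV present at three times its Kd; 0% = LDV ligand with antibody and no compound and 100% = antibody without LDV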). To be noted: HUTS-21 LIBS mAb binding, at 6.7 µM, stronger effect = higher value, binding induced by LDV ligand.
Chain of Integrin beta-1 (Homo sapiens) + Integrin alpha-4 (Homo sapiens) (P05556 whole entry, looked up): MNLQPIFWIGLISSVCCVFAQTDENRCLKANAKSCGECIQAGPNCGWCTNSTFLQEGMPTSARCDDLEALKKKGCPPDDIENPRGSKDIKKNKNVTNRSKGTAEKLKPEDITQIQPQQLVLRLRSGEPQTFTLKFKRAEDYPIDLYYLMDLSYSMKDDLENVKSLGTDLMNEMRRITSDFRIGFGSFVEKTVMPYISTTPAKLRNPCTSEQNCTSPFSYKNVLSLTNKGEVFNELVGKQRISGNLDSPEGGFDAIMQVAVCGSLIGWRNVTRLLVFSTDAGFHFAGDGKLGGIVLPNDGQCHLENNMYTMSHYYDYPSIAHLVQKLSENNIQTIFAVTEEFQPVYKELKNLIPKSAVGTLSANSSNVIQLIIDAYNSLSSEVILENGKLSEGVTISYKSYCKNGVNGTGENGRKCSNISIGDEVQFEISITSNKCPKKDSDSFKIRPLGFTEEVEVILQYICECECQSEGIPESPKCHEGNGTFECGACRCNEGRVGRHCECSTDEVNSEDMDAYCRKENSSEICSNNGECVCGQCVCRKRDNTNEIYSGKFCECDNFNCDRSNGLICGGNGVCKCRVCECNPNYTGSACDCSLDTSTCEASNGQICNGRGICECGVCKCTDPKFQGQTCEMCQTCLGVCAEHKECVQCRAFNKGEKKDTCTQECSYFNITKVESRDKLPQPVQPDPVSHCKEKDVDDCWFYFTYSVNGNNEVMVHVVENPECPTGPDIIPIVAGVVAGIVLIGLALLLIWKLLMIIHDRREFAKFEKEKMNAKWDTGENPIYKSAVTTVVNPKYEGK
Chain of Integrin beta-1 (Homo sapiens) + Integrin alpha-4 (Homo sapiens) (P13612 whole entry, looked up): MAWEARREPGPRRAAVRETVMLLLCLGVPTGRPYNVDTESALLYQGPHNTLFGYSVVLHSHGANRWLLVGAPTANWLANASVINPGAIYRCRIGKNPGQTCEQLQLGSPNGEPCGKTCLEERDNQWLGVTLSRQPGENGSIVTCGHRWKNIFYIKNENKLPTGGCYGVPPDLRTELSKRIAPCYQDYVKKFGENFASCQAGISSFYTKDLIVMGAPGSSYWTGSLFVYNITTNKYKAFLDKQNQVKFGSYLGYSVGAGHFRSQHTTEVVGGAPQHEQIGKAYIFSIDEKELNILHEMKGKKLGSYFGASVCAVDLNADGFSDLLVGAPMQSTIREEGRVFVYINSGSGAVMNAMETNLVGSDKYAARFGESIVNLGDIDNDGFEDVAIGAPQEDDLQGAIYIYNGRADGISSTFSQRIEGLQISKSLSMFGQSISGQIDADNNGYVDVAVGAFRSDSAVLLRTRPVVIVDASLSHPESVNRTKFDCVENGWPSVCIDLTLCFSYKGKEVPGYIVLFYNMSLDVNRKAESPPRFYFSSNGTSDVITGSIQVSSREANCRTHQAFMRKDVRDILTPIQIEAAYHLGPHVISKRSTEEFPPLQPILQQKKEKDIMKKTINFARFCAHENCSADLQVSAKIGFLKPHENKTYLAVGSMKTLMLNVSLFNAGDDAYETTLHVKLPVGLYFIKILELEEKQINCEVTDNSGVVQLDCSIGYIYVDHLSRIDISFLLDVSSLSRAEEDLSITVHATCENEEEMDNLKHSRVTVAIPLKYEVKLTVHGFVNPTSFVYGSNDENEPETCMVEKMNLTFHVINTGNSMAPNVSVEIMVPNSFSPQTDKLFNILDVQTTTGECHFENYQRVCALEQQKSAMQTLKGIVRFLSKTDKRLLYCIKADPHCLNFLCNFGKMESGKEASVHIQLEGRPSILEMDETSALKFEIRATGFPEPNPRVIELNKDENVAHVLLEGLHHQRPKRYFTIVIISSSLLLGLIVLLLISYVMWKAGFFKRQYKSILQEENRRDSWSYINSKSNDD
Assay [19] in a line: calorie-restriction mimetic ROS inhibitors, yeast – validation compound set, pilot screen (AID 2706;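 active = superoxide response below 65% of plate, a cut near 3 SD across the whole screen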;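 also: yeast exposed to compound for one week at 30 degrees C before staining; 100% = mean of all compound wells on the same plate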). The settings on record: S. cerevisiae aging, superoxide DHE fluorescence; at 10 µM; stronger effect = lower value.
In assay [20] the target is Beta-adrenergic receptor kinase 1 (Homo sapiens) (UniProt P25098). In words: GRK2 binders displacing RNA aptamer, biochemical, validation, human GRK2, bead flow cytometry (AID 488806;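 active = aptamer binding inhibition above 30%, about 3 SD of noise from non-fluorescent compounds; inactive = inhibition at or below 30%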). The settings on record: bead-bound GRK2, FAM-aptamer displacement, at 10 µM, stronger effect = higher value.
Chain of Beta-adrenergic receptor kinase 1 (Homo sapiens) (P25098 whole entry, looked up): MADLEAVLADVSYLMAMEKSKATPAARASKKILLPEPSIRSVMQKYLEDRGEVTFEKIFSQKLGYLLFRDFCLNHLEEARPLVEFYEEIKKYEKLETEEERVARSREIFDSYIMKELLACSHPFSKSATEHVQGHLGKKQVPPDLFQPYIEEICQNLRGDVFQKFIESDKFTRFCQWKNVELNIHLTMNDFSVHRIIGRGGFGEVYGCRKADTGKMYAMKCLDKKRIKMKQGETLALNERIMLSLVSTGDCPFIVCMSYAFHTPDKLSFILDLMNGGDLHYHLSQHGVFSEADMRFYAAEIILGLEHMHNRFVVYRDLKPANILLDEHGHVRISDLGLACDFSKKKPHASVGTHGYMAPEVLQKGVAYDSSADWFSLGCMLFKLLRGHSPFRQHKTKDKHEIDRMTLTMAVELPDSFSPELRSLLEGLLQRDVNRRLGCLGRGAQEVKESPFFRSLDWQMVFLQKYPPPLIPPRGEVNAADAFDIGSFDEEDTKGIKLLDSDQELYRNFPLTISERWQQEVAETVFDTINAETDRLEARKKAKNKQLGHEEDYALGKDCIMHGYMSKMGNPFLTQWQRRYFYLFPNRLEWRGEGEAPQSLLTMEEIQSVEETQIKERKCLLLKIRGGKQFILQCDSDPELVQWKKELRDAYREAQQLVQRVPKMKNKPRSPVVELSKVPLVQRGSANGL
Assay [21] concerns the target Beta-2 adrenergic receptor (Homo sapiens) (UniProt P07550). In words: agonist-induced loss of surface beta2AR – cell-based, FAP fluorogen, flow cytometry, validation set, pilot screen (AID 504459;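 active = percent response above 42, roughly 3 SD of non-fluorescent test compounds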;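 also: agonist-driven loss of surface beta2AR via internalization measured by FAP dye flow cytometry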). The settings on record: Am2.2-beta2AR cells, at 10 µM, stronger effect = higher value.
The target in assay [22] is AP-2 complex subunit beta (Homo sapiens) (UniProt P63010). In words: beta-arrestin/AP2 interaction blockers – biochemical, validation set, GST-AP2 beads, flow cytometry, pilot screen (AID 504541;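 active = inhibition above 54%, about 3 SD of non-fluorescent compounds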;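 also: AP2 carries R879A mutation and is captured from E. coli lysate; bead-bound FITC arrestin peptide fluorescence measuring arrestin peptide binding to AP2; 0% = DMSO wells and 100% = excess unlabeled arrestin peptide control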). To be noted: FITC arrestin peptide, at 10 µM, stronger effect = higher value, AP2 beta2 appendage fragment, R879A mutant.
Chain of AP-2 complex subunit beta (Homo sapiens) (P63010 whole entry, looked up, the tested form may be a part, one chain of several): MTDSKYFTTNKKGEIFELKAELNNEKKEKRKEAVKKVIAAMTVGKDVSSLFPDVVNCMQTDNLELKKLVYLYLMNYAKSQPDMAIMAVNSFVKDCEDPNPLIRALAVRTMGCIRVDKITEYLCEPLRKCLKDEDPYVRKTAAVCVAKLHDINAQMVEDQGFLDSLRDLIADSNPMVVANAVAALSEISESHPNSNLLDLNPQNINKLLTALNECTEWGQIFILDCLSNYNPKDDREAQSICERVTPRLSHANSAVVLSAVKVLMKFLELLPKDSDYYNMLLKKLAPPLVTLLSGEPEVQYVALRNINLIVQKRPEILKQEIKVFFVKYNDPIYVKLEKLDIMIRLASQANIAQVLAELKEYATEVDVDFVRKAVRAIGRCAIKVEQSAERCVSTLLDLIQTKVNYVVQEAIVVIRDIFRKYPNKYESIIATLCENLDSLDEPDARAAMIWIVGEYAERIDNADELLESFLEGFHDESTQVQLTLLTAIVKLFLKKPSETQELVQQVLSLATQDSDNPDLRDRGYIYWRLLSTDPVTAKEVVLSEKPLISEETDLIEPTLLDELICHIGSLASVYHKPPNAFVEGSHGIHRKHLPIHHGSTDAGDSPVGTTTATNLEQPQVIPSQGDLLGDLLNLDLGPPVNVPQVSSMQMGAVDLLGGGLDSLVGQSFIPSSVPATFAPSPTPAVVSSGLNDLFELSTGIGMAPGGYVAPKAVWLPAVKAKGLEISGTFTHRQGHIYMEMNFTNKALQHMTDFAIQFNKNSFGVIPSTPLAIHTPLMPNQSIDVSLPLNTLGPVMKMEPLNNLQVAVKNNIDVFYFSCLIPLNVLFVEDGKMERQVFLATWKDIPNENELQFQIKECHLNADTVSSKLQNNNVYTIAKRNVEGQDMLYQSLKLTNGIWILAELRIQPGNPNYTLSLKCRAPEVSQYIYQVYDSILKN
A short description of assay [23]: cytosolic pH regulators acting via V-ATPase – S. cerevisiae, pHLuorin, HTS validation (AID 504600; in the data active = response above about 15%;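 also: plate controls were DMSO for no effect and reference compound for full effect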). To be noted: V-ATPase proton transport, at 10 µM, stronger effect = higher value.
Assay [24] has as its system anti-desmoglein-3 scFv antibody binding to human DSG3. Briefly: blockers of pathogenic pemphigus antibody–desmoglein-3 binding – biochemical, validation compound set, bead-based, flow cytometry, pilot screen (AID 588368;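 active = binding below the plate cutoff, the plate median minus 3 SD, with a reading above zero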;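 also: signal is the median channel fluorescence of bead-bound GFP antibody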). To be noted: Protein G beads, DSG3-Fc, scFv-GFP binding, at 10 µM, stronger effect = lower value.
Assay [25] in a line: Nile Red efflux blockade in pump-expressing yeast – validation compound set, multiplex, phenotypic, pilot screen (AID 588506;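 active = efflux inhibition above 0.42, the validation set average plus 4 SD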;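 also: Nile Red retained in cells so higher fluorescence means more efflux inhibition; 0 = negative control wells and 1 = enniatin B 25 µM full block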). The settings on record: S. cerevisiae pump-expressing triplex, Nile Red efflux flow cytometry; at 10 µM; stronger effect = higher value; the pumps come from Candida albicans.
The target in assay [26] is ATP-binding cassette sub-family B member 6 (Homo sapiens) (UniProt Q9NP58). Briefly: blockers of ABCB6-driven porphyrin uptake – K562-ABCB6 cells, flow cytometry, validation set, pilot screen (AID 588550;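 active = inhibition above the screen-wide mean plus 3 SD, about 51%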;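 also: 0% = DMSO wells and 100% = benzethonium chloride 70 µM positive control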). The settings on record: K562-ABCB6 porphyrin accumulation, 1 h, at 10 µM, stronger effect = higher value.
Assay [27] is described as follows: AML differentiation inducers, ER-HoxA9 marrow cells – cell-based, GFP/MAC1 double positive, flow cytometry, validation set, primary screen (AID 588685;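 active = differentiation response of at least 50%, scaled between solvent and reference control, from cells with both markers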;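 also: compound exposure lasts four days before antibody staining and flow analysis; 0% = DMSO wells and 100% = 5 µM fulvestrant positive control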). The settings on record: stronger effect = higher value, normalized: vehicle 0, fulvestrant 100.
Where [28] appears, read: measured here: daughter cell gate.
Where [29] appears, read: measured here: mother cell gate.

For orientation: inhibition means the change of the read-out against control, counted positive when it falls.

Each structure is given as a SMILES string. Inconclusive results are not listed. For part of these data: Entries with a potency or affinity are not part of this list. The source made the active and inactive calls. Unless noted, no rule for the calls is given here.

Chain of Cell division control protein 42 homolog (Homo sapiens) (P60953 whole entry, looked up): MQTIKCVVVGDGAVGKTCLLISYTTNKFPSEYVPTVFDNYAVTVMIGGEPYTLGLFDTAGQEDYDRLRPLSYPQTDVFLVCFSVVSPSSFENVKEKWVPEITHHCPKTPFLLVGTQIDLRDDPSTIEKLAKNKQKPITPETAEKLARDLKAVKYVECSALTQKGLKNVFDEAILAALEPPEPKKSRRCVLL
Chain of Beta-2 adrenergic receptor (Homo sapiens) (P07550 whole entry, looked up): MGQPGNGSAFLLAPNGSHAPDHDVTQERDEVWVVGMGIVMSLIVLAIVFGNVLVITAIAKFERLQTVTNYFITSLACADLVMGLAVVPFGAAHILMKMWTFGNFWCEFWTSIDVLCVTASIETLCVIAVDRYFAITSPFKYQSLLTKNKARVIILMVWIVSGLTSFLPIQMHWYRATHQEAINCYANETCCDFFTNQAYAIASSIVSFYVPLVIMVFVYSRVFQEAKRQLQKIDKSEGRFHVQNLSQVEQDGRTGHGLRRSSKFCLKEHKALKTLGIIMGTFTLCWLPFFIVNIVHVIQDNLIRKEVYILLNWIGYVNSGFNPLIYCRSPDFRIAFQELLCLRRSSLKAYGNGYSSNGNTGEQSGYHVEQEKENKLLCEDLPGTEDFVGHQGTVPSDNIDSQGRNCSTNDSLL

Turning to `CC(C)(C)c1ccc(C(=O)CC(Sc2ccc(Cl)cc2)C(=O)O)cc1` (stereo not given), the outcome in [1], in [4] and in [6] was inactive. In [2], this compound yielded a fluorescence, percent of control (lower = inhibition) of 30.3%. The compound also came in with a GTP binding, percent of control in assay [3] of 79.2%. Moreover, the GTP binding signal, raw median fluorescence (lower = inhibition) (MCF (arbitrary fluorescence units)) in assay [5] turned out to be 285. Also, the GFP response vs DMSO in assay [7] was 100% (inactive); in assay [7] (setting [28]), 97.1%; in assay [7] (setting [29]), 100%; in assay [9], 101% (inactive). Besides, the GFP response relative to DMSO in [8] was 120% (inactive); in [8] (measured here: daughter cell gate response) it was 112%; in assay [8] (measured here: mother cell gate response) it was 125%. Also, the GFP response, % of DMSO in [10] was 98.4% (inactive); in assay [11] it was 79.7% (inactive); in assay [11] (setting [28]), 79.4%; in assay [11] (setting [29]), 77.8%.

Consider `CCn1nc(C(=O)OCC(=O)c2cc(C)n(Cc3cccs3)c2C)c2ccccc2c1=O`, for which the compound was classed as inactive in assay [1], in [4] and in assay [6]. In assay [2], this compound registered a fluorescence, percent of control (lower = inhibition) of 46.9%. In addition, the GTP binding, percent of control in assay [3] came out at 64.2%.

In the case of `COC(=O)C1=NN(C(=O)c2cccc(Br)c2)C(O)(c2ccc(Cl)cc2)C1` (stereo not given), the call in assay [1], in [4] and in assay [6] was inactive. The compound also returned a fluorescence, percent of control (lower = inhibition) in [2] of 31.2%. For the same compound, in [3], the GTP binding, percent of control worked out at 79.1%. The compound also yielded a GTP binding signal, raw median fluorescence (lower = inhibition) (MCF (arbitrary fluorescence units)) in [5] of 240. Also, in assay [12], the percent of DMSO control GFP was 100% (inactive). Moreover, the GFP response vs DMSO was 95.1% (inactive) in assay [13] and 114% (inactive) in [15]. For the same compound, the percent response of DMSO control in assay [14] is 97.8% (inactive). The GFP response, % of DMSO in [16] is 89.9% (inactive). In addition, the double positive events in [17] stood at 63.4%. Also, the vesicle binding response in [17] is 223% (inactive). The inhibition in assay [18] was -83.5% (inactive); in assay [22], -11.3% (inactive); in assay [26], -2% (inactive). The superoxide response (% of plate) in assay [19] was 93.4% (inactive). Further, in assay [20], the aptamer binding inhibition is 3% (inactive). Also, the values for the response in assay [21] and in [23] were -15.6% (inactive) and -0.27% (inactive), respectively. The binding (% of control) in assay [24] is 109% (inactive). For the same compound, in assay [25], the efflux inhibition (fraction of control) is -0.1 (inactive). In assay [27], the differentiation response is 11% (inactive).
